About 8,800 targets were measured; listed, in parts, are those with a hit and a random draw of the rest. About 0.5% of all pairs of compound and target were hits.
Assays:
Experiment in all cases: log2 fold change, soluble protein after heating vs DMSO (PISA); higher = thermal stabilisation; K562 lysate, 10 uM; active = over 0.2 and 3.5 SD of the protein, either way, in both replicates (recomputed)
[1] = compound: NCC(=O)Nc1ccc(-n2nc(C(F)(F)F)cc2-c2ccc3c(ccc4ccccc43)c2)cc1
In short: (§1)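 Log-two fold change in thermal stability relative to solvent controls is reported from duplicates. For each sample, crude K562 extract from dounce-homogenised pellets in PBS pH 7.4 with 1 mM MgCl2, at 1 mg/mL protein, was treated with 10 μM compound for 30 min. Aliquots heated for 3 min across 48°C-58°C were pooled, brought to 0.5% NP-40 at 4°C and cleared at 21,000xg for 90 min. The supernatant was quantified by TMTpro 16plex LC-MS/MS with channel sums equalised.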

vorinostat = compound: O=C(CCCCCCC(=O)Nc1ccccc1)NO [vorinostat]
In short: as §1

silmitasertib = compound: O=C(O)c1ccc2c(c1)nc(Nc1cccc(Cl)c1)c1ccncc12 [silmitasertib]
In short: as §1

[2] = compound: O=C1NC(=O)C(c2cnc3ccccn23)=C1c1cn2c3c(cc(F)cc13)CN(C(=O)N1CCCCC1)CC2
In short: as §1

entospletinib = compound: c1cn2cc(-c3ccc4cn[nH]c4c3)nc(Nc3ccc(N4CCOCC4)cc3)c2n1 [entospletinib]
In short: as §1

Measured: log2 fold change

ZNF598 isoform 3 (UniProt Q86UK7)
Sequence of UniProt Q86UK7 (Q86UK7 whole entry, looked up): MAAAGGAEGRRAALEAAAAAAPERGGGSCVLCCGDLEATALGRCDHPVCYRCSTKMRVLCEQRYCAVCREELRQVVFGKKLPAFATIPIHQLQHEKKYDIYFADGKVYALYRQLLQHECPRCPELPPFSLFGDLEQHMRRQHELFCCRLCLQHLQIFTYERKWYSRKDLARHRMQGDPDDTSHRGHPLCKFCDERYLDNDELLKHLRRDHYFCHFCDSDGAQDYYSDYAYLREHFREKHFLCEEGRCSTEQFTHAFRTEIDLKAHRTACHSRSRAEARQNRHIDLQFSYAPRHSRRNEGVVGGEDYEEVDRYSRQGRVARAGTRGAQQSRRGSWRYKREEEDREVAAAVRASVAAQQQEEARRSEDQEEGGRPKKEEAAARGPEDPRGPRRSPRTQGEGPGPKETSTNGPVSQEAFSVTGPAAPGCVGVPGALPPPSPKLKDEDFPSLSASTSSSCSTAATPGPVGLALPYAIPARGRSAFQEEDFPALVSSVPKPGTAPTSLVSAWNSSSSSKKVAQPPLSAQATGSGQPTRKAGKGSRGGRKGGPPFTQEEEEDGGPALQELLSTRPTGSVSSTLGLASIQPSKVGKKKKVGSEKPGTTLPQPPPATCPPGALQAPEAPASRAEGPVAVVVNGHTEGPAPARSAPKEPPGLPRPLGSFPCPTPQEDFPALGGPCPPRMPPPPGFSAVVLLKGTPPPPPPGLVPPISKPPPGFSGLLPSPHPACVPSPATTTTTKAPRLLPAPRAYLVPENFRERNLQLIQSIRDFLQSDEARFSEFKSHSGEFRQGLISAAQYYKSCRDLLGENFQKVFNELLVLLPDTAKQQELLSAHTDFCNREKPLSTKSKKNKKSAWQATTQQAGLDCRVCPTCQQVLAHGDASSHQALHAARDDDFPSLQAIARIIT
inactive: [1] 0.01 | silmitasertib 0 | [2] 0.024 | entospletinib -0.017
active: vorinostat -0.338

ZFPM1 (UniProt Q8IX07)
Sequence of UniProt Q8IX07 (Q8IX07 whole entry, looked up): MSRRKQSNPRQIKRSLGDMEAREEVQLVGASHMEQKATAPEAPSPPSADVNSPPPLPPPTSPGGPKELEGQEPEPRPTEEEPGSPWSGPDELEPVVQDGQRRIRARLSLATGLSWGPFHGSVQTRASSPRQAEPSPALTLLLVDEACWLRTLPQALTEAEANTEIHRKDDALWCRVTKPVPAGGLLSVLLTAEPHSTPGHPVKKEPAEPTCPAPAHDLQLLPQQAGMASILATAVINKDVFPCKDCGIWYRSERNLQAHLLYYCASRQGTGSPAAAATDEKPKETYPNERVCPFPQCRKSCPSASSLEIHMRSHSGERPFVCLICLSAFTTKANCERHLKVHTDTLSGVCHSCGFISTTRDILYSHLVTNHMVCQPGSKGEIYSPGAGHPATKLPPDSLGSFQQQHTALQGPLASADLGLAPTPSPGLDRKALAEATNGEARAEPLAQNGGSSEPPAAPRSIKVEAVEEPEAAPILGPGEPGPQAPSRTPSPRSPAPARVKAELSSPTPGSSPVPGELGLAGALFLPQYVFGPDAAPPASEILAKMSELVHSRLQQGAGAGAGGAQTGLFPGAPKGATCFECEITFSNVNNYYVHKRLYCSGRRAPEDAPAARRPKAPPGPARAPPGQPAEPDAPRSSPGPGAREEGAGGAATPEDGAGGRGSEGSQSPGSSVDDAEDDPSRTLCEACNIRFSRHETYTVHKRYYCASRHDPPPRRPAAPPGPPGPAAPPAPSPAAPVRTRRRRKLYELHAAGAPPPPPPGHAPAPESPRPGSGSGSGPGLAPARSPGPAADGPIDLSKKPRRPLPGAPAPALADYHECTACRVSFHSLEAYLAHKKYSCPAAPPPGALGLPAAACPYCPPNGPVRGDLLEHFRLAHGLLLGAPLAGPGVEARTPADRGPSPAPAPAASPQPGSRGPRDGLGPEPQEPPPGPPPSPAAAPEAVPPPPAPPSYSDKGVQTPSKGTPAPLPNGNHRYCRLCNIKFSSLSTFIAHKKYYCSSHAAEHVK
inactive: [1] -0.009 | silmitasertib 0 | [2] -0.03 | entospletinib -0.021
active: vorinostat -0.251

ZSCAN21 (UniProt Q9Y5A6)
Sequence of UniProt Q9Y5A6 (Q9Y5A6 whole entry, looked up): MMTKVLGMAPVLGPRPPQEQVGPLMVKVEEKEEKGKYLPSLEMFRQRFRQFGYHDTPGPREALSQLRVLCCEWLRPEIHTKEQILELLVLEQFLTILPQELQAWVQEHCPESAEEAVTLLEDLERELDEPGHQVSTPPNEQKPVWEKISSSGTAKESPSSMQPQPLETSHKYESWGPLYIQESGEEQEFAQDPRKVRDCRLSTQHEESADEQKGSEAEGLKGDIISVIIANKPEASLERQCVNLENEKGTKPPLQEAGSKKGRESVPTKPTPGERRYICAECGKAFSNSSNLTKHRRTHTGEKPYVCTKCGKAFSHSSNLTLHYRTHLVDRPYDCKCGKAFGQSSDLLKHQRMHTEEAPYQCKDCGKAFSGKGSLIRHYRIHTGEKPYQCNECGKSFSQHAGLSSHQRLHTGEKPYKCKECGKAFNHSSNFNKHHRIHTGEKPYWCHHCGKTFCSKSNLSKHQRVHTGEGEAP
inactive: entospletinib -0.208

YEATS4 (UniProt O95619)
Sequence of UniProt O95619 (O95619 whole entry, looked up): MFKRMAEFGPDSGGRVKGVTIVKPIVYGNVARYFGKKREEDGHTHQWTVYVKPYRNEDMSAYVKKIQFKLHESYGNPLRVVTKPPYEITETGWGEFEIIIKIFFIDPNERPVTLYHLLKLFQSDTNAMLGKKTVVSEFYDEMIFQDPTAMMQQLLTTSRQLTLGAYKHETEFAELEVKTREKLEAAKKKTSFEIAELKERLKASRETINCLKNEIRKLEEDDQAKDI
inactive: [1] 0.042 | vorinostat 0.057 | silmitasertib -0.029 | [2] -0.046 | entospletinib -0.037

ZSCAN26 (UniProt Q16670)
inactive: [2] -0.024

WAS (UniProt P42768)
Sequence of UniProt P42768 (P42768 whole entry, looked up): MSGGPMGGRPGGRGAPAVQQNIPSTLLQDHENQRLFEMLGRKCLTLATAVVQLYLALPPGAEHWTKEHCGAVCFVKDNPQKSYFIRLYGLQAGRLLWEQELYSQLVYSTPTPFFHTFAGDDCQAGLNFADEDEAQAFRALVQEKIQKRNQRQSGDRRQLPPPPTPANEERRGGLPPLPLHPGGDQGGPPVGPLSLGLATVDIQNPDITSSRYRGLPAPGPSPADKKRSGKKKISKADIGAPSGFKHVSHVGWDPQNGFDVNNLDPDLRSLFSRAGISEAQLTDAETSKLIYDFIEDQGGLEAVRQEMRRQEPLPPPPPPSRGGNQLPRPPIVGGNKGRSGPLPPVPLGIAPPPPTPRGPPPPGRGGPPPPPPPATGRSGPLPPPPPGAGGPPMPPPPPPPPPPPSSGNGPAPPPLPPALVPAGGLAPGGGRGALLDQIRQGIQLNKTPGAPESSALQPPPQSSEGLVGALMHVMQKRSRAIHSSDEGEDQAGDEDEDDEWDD
inactive: vorinostat -0.07 | silmitasertib 0.025 | entospletinib -0.055

VRK2 (UniProt Q86Y07)
Sequence of UniProt Q86Y07 (Q86Y07 whole entry, looked up): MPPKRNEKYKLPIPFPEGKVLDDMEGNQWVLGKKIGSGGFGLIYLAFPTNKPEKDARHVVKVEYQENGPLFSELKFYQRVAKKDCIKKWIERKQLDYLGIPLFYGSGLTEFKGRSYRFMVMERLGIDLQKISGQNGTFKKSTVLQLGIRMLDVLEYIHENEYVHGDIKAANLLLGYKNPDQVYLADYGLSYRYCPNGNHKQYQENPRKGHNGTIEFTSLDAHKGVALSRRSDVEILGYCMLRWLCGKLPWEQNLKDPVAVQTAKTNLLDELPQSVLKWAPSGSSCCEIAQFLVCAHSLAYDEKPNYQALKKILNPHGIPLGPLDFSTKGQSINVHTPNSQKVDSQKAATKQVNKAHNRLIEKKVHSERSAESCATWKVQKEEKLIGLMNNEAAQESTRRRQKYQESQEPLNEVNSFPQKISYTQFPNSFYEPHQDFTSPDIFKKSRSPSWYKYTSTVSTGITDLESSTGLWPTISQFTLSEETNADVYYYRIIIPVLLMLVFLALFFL
inactive: [1] -0.158 | vorinostat -0.166 | silmitasertib -0.022 | [2] 0.039 | entospletinib -0.064

ZDHHC17 (UniProt Q8IUH5)
Sequence of UniProt Q8IUH5 (Q8IUH5 whole entry, looked up): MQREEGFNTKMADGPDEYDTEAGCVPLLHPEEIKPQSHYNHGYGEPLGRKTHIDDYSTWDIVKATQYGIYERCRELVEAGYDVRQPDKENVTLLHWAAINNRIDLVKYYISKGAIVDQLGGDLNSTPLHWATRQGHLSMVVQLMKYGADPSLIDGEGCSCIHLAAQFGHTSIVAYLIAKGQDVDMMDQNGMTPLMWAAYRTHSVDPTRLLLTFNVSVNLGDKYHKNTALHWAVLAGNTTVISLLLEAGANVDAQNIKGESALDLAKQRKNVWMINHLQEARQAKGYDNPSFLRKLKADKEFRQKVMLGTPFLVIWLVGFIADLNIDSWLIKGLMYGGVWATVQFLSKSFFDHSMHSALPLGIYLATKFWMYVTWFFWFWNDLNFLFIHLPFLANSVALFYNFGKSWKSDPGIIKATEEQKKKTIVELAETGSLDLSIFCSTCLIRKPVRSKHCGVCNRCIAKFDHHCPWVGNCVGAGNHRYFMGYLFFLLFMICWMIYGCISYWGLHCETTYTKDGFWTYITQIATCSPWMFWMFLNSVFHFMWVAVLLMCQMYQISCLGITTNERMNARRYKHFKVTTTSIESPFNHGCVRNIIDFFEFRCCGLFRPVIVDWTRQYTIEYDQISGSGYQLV
inactive: [1] 0.065 | [2] -0.067 | entospletinib 0.009

ZNF346 (UniProt Q9UL40)
Sequence of UniProt Q9UL40 (Q9UL40 whole entry, looked up): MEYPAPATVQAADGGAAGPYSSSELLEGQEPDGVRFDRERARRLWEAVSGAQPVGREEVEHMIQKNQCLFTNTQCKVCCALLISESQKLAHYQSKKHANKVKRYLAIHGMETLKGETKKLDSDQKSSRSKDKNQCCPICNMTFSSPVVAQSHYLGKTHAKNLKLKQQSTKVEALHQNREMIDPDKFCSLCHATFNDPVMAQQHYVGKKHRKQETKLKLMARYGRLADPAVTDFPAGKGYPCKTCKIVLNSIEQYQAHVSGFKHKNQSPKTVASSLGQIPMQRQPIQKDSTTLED
inactive: vorinostat 0.137 | silmitasertib 0.018 | [2] -0.05 | entospletinib 0.02

VPS13C (UniProt Q709C8)
inactive: [1] 0.005 | vorinostat 0.062 | silmitasertib -0.033 | [2] 0.027 | entospletinib -0.051

VTN (UniProt P04004)
Sequence of UniProt P04004 (P04004 whole entry, looked up): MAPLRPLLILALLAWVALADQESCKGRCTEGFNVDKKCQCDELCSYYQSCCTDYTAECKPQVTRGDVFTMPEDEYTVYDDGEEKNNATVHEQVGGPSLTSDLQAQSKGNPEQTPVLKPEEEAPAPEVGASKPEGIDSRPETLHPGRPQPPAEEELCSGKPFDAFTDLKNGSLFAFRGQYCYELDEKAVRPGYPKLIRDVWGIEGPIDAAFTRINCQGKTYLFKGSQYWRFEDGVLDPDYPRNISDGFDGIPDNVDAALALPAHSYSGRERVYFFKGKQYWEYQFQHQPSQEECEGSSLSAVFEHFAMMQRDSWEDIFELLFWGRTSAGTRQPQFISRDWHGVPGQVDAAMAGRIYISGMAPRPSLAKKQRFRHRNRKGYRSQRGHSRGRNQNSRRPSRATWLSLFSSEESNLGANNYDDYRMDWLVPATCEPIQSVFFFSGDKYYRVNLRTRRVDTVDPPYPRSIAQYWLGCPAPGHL
inactive: [1] 0.126 | vorinostat -0.07 | silmitasertib -0.076 | [2] -0.085 | entospletinib -0.146

From the supplement of paper PMC10849652
